# Screening data as filed in PubChem.
# ClpP mod: qHTS Assay for Activators of ClpP. ATP-dependent Clp protease proteolytic subunit (Bacillus subtilis (strain 168)), P80244. purified B. subtilis ClpP, FRET peptide cleavage, 20 min. Potency, µM (titrated, usually from 57.5 µM), inactives show at the top dose activity change, negative = active. 340,000 compounds, 1.9% hits; active = well fitted falling curve with a large enough effect; inconclusive = small, poorly fitted or top-dose-only effect; inactive = no such curve, though single readings can be large or run the other way; also: potency is read from the fitted curve at half-maximal effect; the source files actives as falling curves though it sought activators and does not explain the sign; nearly all actives have a fitted effect of over 65% in size
# Target sequence (P80244 whole entry, looked up): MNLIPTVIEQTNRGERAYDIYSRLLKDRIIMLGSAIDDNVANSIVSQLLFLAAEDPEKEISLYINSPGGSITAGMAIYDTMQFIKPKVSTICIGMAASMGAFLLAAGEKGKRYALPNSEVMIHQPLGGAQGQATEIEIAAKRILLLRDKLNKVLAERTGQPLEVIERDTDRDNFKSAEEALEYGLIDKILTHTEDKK
#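 FRET quenching reversal measured ClpP activation: 10 microg/mL B. subtilis ClpP at pH 8 with the FRET-FV decapeptide, read at 430 nm after 320 nm excitation. The 20-min minus 0-min signal was scaled between DMSO/no-enzyme wells and ADEP (5.8 microM final).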
# RXFP1 antagonist: antagonists of human relaxin receptor RXFP1; HEK293-RXFP1, relaxin-stimulated cAMP HTRF, 30 min; hits give low values; activity change, negative = inhibition, % at 57.5 µM; 350,000 compounds, 0.59% hits; AID 1259400;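 active = activity change of -60% or lower, but not beyond a set lower limit; inconclusive = change between -60% and -40%, or beyond the set limit; inactive = change above -40%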; also: % is scaled to controls: 0 for no effect and ±100 for the full control effect
# Akt phos inh: inhibitors of Akt phosphorylation | Neuro2A IGF-stimulated pAkt S473 HTRF, 20 min; hits give low values | activity change, % for hits at 50 µM | 360,000 compounds, 0.32% hits; in the data active = activity change below about -80%; inconclusive = mostly about -51% to -80%; also: % is scaled to controls: 0 for no effect and ±100 for the full control effect
#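 Neuro2A cells (4,500/well, DMEM with 0.5% FBS) were treated with compound at a single 50 µM final concentration, stimulated with 6 nM IGF for 20 min at 37 °C, and lysed. Phospho-Akt Ser473 was read by HTRF as 665/615 ratio ×10^4.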
# gsp agonist: agonists of gsp mutant (McCune-Albright syndrome); Potency, µM (series often up to 76.9 µM), for the others: at the top dose activation (cAMP increase), most hits filed as activators; AID 624287; gsp mutant cells, cAMP HTRF, 30 min; 340,000 compounds, 0.13% hits; active = well fitted activation curve with a large enough effect; inconclusive = small, poorly fitted or top-dose-only effect, or another doubt; inactive = no such curve, though single readings can be large or run the other way; cell line not stated here;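 also: phosphodiesterase inhibitor Ro 20-1724 added with compounds to block cAMP breakdown; potency is read from the fitted curve at half-maximal effect; nearly all actives have a fitted effect of over 60% in size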
#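 Cells in DMEM/10% FBS with G418 were pretreated with compounds in DMSO plus […] (300 uM stock) for 30 min at 37C. cAMP was measured by HTRF (cAMP-d2 plus anti-cAMP antibody-K) after 30 min at room temperature.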
# RXFP1 agonist: activates the human relaxin receptor RXFP1 | HEK293T-RXFP1 cAMP TR-FRET, 30 min; response scale: percent of porcine relaxin response, buffer zero | 370,000 compounds, 0.3% hits | Potency, µM (highest dose often 57.5 µM), for inactives: at the highest dose activation, most hits filed as activators | Q9HBX9; active = well fitted activation curve with a large enough effect; inconclusive = small, poorly fitted or top-dose-only effect; also: potency is read from the fitted curve at half-maximal effect; % is scaled to controls: 0 for no effect and ±100 for the full control effect; nearly all actives have a fitted effect of over 60% in size
#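 cAMP rise read by TR-FRET after 30 min, 37C compound exposure (up to 58 uM) in RXFP1-transfected HEK293 cells with Ro 20174 present. EC50 from Hill-equation fits, with 29 nM porcine relaxin as 100% and buffer as basal.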
# gsp antagonist: gsp mutant antagonism. gsp-mutant cells, cAMP HTRF, 30 min. AID 624288. 340,000 compounds, 0.4% hits. Potency, µM (top dose mostly 76.9 µM), without a hit: top-dose activity change, negative = inhibition, actives largely listed as inhibitors; calls by dose curve; cell line not stated here;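 also: intracellular cAMP measured with PDE inhibitor Ro 20-1724 present during compound exposure; potency is read from the fitted curve at half-maximal effect; % is scaled to controls: 0 for no effect and ±100 for the full control effect; nearly all actives have a fitted effect of over 65% in size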
#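 Cells, 2000/well, grown 16–24 h in DMEM 10% FBS with 0.5 mg/ml G418, then compounds plus […] (300 uM addition stock), 30 min at 37C. cAMP read by HTRF (cAMP-d2 and anti-cAMP antibody-K in lysis buffer) after 30 min RT.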
# The depositor's hits bear a star; i = inactive; ? = inconclusive; nt = no result shown; [ ] = dose if it differs, or a comment. This is a sample that favours compounds with a hit; in the whole collection about 2.7% have one here.
SMILES,ClpP mod,RXFP1 antagonist,Akt phos inh,gsp agonist,RXFP1 agonist,gsp antagonist
COc1cc(SC#N)ccc1N=Cc1c(C)[nH]n(-c2cccc3ccccc23)c1=O,28.2µM*,?,i,-7.1%,4.3%,0.6%
CN(C)CCNc1ccc2nnn3c4ccc(O)cc4c(=O)c1c23,0.3%,5.5,i,?,nt,-2.6%
COc1ccc(-n2c(=O)c3ccc(C(=O)NCc4ccc(C)cc4)cc3n(CC(=O)Nc3ccc(F)cc3)c2=O)cc1,-3.9%,nt,nt,nt,31.6µM*,nt
CCC(=O)N1CCc2cc(Br)cc(S(=O)(=O)CCC(=O)Nc3ccccc3C)c21,-0.7%,-9.5,nt,nt,-0.9%,nt
COc1cccc2[nH]c3c(Cl)ncnc3c12,15.8µM*,15.4,i,0.1%,-3.2%,3.2%
CC(C)Cn1c(-c2cccs2)nc2ccccc21,50.0%,-14.3,i,?,3.3%,1.4%
Cc1ccccc1OCCC(=O)OCC(=O)NC1CC1,-0.8%,-1.1,i,-0.9%[15.4 µM],1.5%,3.4%
Cc1cc(N2CCN(C)CC2)nc2ccc(NC(=O)CCC(=O)NCc3ccco3)cc12,22.4µM*,4.5,i,-55.6%,-2.9%,2.3%
COC(=O)c1sc(N2C(=O)C(O)=C(C(=O)c3ccc(C)o3)C2c2ccco2)nc1C (stereo not given),-3.6%,-6.4,i,25.9%[15.4 µM],-5.9%,-10.9%
O=C(NCc1cccnc1)c1nn(-c2ccc(Cl)cc2)nc1CO,28.2µM*,-22.3,nt,nt,-0.6%,nt
CC(=O)NC(O)C(=O)c1ccccc1 (stereo not given),-2.3%,-1.4,-109.1%*,-4.1%,0.9%,0.9%
Cc1nn(Cc2ccccc2)c(C)c1NC(=O)CCCn1nc(C)c([N+](=O)[O-])c1C,28.2µM*,nt,i,-1.1%,0.9%,3.0%
Cc1ccc(S(=O)(=O)N(C)C)cc1NC(=O)c1cc(-c2ccco2)nc2ccccc12,28.2µM*,-12.3,i,-8.8%,1.9%,-10.7%
COc1ccc(-c2cc(C(=O)Nc3ccc(C#N)cc3)no2)cc1,-29.7%,-3.9,nt,nt,?,nt
COC(=O)/C(C#N)=C/c1c(-c2ccccc2)nc2n1CCS2,nt,14.2,i,?,0.5%,0.4%
COc1ccc(Cl)cc1C(=O)OCC(=O)Nc1cccnc1Cl,?,6.4,i,-8.5%,1.8%,-6.5%
COc1ccc(NC(=O)CSc2n[nH]c(-c3ccccc3)n2)cc1Cl,-1.7%,-8.7,nt,nt,-0.3%,nt
CCC1C(C#N)=C(SCC(N)=O)NC2=C1C(=O)CC(C)(C)C2 (stereo not given),-1.2%,3.7,i,2.2%[15.4 µM],-0.1%,-10.1%
CCc1ccc(OCC(=O)N(Cc2ccc(C)cc2)Cc2ccco2)cc1,1.4%,-61.4*,nt,nt,0.0%,nt
O=C(CCOCCOCCOCCOCCC(=O)Nc1c(I)cc(I)c(C(=O)O)c1I)Nc1c(I)cc(I)c(C(=O)O)c1I,nt,-9.4,nt,nt,nt,nt
CC1CCCN(C(=O)COC(=O)CNC(=O)c2sc3ccccc3c2Cl)C1 (stereo not given),-4.1%,3.1,i,31.6µM*,?,8.1%
COc1ccc(C(=O)C2C(=O)C(=O)N(Cc3ccco3)C2c2cccs2)cc1 (stereo not given),-3.4%,nt,nt,nt,nt,nt
CC(=O)Nc1cc(C(=O)N2CCCC2)ccc1S(=O)(=O)c1ccc(C)cc1,-2.2%,-23.7,i,-34.3%,0.7%,-0.8%
CCCCCNc1nc(-c2ccccc2)nc(-n2ccnc2)n1,25.1µM*,-22.5,i,-0.2%[15.4 µM],4.9%,2.6%
CN1C=CC2=C(C#N)C(N)C(C#N)(C#N)C(c3ccccc3)C2C1 (stereo not given),28.2µM*,-5.0,i,?,0.9%,?
Cc1cnn(C(=O)c2cc(-c3ccccc3)nc3ccccc23)c1,17.6%,1.4,i,19.7%,-3.6%,-12.0%
Cc1c(OCC(=O)NCC(O)c2ccccc2)ccc2c(-c3ccccc3)cc(=O)oc12 (stereo not given),-11.0%,nt,i,nt,0.0%,28.2µM*
Cc1ccc(S(=O)(=O)NCC(c2ccc3c(c2)OCO3)N2CCOCC2)cc1 (stereo not given),28.2µM*,-3.6,i,6.4%[15.4 µM],-0.1%,-11.1%
